Sampled rows, rich in hits. Any-hit rate of the full collection: about 9.3%.
ELG1 repair inh = inhibitors of ELG1-dependent DNA repair in HEK293T cells; 2.3% of 330,000 active; AID 504467; Potency, µM (highest dose often 46.1 µM), without a hit: at the highest dose activity change, negative = inhibition, hits mostly inhibitors; HEK293T ELG1-luciferase reporter, luminescence, 16 h; DNA damage induced by 5-fluorouridine; note: % is set by controls: 0 for no effect and ±100 for the full control effect; nearly all actives have a fitted effect of over 55% in size
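Cells (2,000 per well) received 5-fluorouridine plus test compound or DMSO and were incubated 16 hr at 37 °C, 5% CO2. Luciferase activity was read by luminescence 30 min after ONE-Glo addition; signal suppression marked inhibition of damage-induced ELG1 function.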
SMN2 splice up = enhancers of SMN2 splice variant expression; HEK293 SMN2-luciferase splicing reporter, luminescence, 30-36 h; Potency, µM (series often up to 46.1 µM), inactives show at the top dose activity change, positive = activation, actives largely listed as activators; 2.8% of 210,000 active; AID 1458; note: % of control where 0% means no effect; nearly all actives have a fitted effect of over 55% in size
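HEK293 cells carry an SMN2 […]–luciferase reporter in which exon 7 inclusion puts luciferase in frame. Cells were plated 10-12 h before compound addition, then incubated 30-36 h at 37C. ONE-Glo luminescence was read; sodium butyrate at 4.5 mM final served as control.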
ELG1 genotoxic = genotoxicity induction in ELG1-luciferase HEK293T cells | HEK293T ELG1-luciferase reporter, luminescence, 16 h | Potency, µM (titrated, usually from 46 µM), for the others: top-dose activity change, positive = activation, hits mostly activators | 1.3% of 330,000 active | AID 504466; note: % of control where 0% means no effect; nearly all actives have a fitted effect of over 60% in size
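Cells (2,000/well) expressing the ELG1-luciferase fusion are dosed by pin tool and kept 16 hr at 37 °C, 5% CO2. Signal comes from ONE-Glo luciferase reagent after 30 min at room temperature.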
FLuc modulator = counter-screen for miR-21 project: firefly luciferase inhibitors or activators | Potency, µM (highest dose often 57.5 µM), for the others: top-dose activity change, negative = inhibition, usual class: inhibitors | purified FLuc, Km substrates, luminescence inhibition | AID 588342 | 6.9% of 360,000 active;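 note: plate controls were vehicle for no effect and reference inhibitor for full effect; nearly all actives have a fitted effect of over 55% in size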
Target sequence (P08659 whole entry, looked up): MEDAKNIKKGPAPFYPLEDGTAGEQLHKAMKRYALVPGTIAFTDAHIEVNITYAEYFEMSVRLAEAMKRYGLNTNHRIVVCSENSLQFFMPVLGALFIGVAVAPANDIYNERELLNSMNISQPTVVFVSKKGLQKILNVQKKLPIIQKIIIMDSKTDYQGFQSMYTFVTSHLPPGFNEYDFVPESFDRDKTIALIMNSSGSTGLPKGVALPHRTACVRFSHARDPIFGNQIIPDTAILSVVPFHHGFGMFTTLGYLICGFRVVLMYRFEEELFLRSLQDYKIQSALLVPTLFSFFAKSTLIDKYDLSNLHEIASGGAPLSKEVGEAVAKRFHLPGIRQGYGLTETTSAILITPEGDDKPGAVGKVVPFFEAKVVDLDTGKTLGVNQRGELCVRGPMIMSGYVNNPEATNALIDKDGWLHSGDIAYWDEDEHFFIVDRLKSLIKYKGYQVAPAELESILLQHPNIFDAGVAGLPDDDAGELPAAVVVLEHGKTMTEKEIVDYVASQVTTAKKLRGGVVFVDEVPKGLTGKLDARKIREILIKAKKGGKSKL
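Biochemical qHTS of compounds, final roughly 60 µM downward over six points, against 10 nM purified firefly luciferase using Km concentrations of substrates (10 uM D-luciferin, 10 uM ATP) in Tris acetate pH 7.5 buffer; luminescence output.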
Rab9 prom act = activators of Rab9 promoter; Potency, µM (doses to about 9.22 µM), for inactives: at the highest dose activation, negative = inhibition, most hits filed as activators; 2.8% of 320,000 active; Huh7 Rab9 promoter-luciferase reporter, luminescence, 24 h; note: % of control where 0% means no effect; nearly all actives have a fitted effect of over 60% in size
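Promoter activation is measured as luciferase luminescence in Huh7 cells stably transfected with a Rab9 promoter–luciferase construct, following 24 h compound exposure at 37 °C and 10 min reagent incubation at ambient temperature.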
NPC1 promoter act = activates the NPC1 promoter | 2.4% of 320,000 active | Potency, µM (highest dose often 9.22 µM), for the others: top-dose activation, usual class: activators | Huh7 NPC1 promoter luciferase reporter, 24 h; note: % of control where 0% means no effect; nearly all actives have a fitted effect of over 60% in size
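NPC1 promoter–luciferase Huh7 cells; 24 h compound; luminescence.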
* hit, by the source's call; ? = inconclusive; . = not tested or not shown. Calls come from the whole dose curve; as a rule, active = well fitted curve in the direction sought with a large enough effect; inconclusive = small, poorly fitted or top-dose-only effect, or another doubt; inactive = no such curve, though single readings can be large; an effect the other way counts as inactive or inconclusive. Potency is the fitted concentration of half-maximal effect.

SMILES	ELG1 repair inh	SMN2 splice up	ELG1 genotoxic	FLuc modulator	Rab9 prom act	NPC1 promoter act
CCOC(=O)c1[nH]c2ccc(OC)cc2c1NC(=O)CCN1CCc2ccccc2C1	?	-4%	-2%	1%	4%	2%
CCCCN(C)C(=O)c1cc2cc3ccc(OC)cc3nc2o1	?	.	?	3.8µM*	3.5µM*	4µM*
COC(=O)c1ccc(-c2noc(CN(Cc3ccncc3)CC3CCCO3)n2)cc1 (centres undefined)	-7%	.	-7%	4%	-29%	-28%
N#C/C(=C/c1ccc(Sc2nc3ccccc3[nH]2)o1)c1cccc(Br)c1	?	-67%	-4%	3%	-4%	-4%
Fc1ccc(CSc2nnc(-c3ccco3)o2)cc1	?	.	15%	?	?	?
Fc1ccc(N2CCN(c3nc4ccccc4c4nc(-c5ccccc5)nn34)CC2)cc1	.	-4%	.	1%	.	.
CCCc1cc(C(=O)NCCc2ccccc2)no1	?	13µM*	10µM*	21µM*	2.2µM*	2.2µM*
CC(C)c1ccc(C(=O)Nc2cccc3cccnc23)cc1	.	8%	.	9.5µM*	.	.
CCCc1nnc(NC(=O)CCN2C(=O)c3ccccc3C2=O)s1	0%	27%	5%	4%	13%	-1%
NC(=S)N1OC[C@@H]2COc3ccc4ccccc4c3[C@@H]21	12µM*	-50%	-5%	-10%	-7%	7%
O=S(=O)(N/N=C1\CC(c2ccccc2)Oc2ccccc21)c1ccccc1 (centres undefined)	0%	-11%	-6%	-10%	-7%	0%
CCc1cc2c(=O)[nH]c(N3CCCC3)nc2s1	?	?	11%	?	?	17%
O=C(OCc1csc(-c2ccccc2)n1)c1ccc(O)cc1	?	21%	?	19µM*	?	17%
COC(=O)N/N=C/c1c(C)c(C(=O)c2ccc(F)cc2)n2ccccc12	23µM*	-38%	-16%	4%	1%	1%
COc1cc2ccccc2cc1C(=O)Nc1ccc(Cc2ccncc2)cc1	0%	-4%	-16%	?	14%	12%
CCOc1ccc(N=Cc2ccc3ccccc3c2)cc1	6%	.	0%	0.76µM*	-2%	12%
CCCCOc1ccc(/C=C/C(=O)N(CC)CC(=O)Nc2ccc3c(c2)OCCO3)cc1OC	18µM*	.	-10%	-4%	2%	-5%
CCc1nc2sc3c(=O)[nH]cnc3c2c2c1CSC(C)(C)C2	?	.	7%	-1%	-3%	-2%
CCc1ccc2nc(N)sc2c1	?	20µM*	?	11µM*	3.5µM*	2.2µM*
CCCCC(NC(=O)c1ccc(Cl)cc1)C(=O)O (centres undefined)	-3%	17%	-1%	?	-6%	-3%
Cc1nn(C2CCS(=O)(=O)C2)c(Cl)c1/C=C/C(=O)OCC(=O)c1c[nH]c2ccccc12 (centres undefined)	?	-68%	-6%	3%	-9%	-1%
Cc1ccc(OCCOc2cccc(Br)c2)c([N+](=O)[O-])n1	?	18µM*	?	?	?	?
Cc1cccc(NC(=O)c2nc[nH]c2C(=O)NCCCCNC(=O)c2[nH]cnc2C(=O)Nc2cccc(C)c2)c1	5.2µM*	.	-5%	.	.	.
COC(=O)c1cc(OC)c(OC)cc1NC(=O)CCNC(=O)c1ccco1	11%	.	0%	-1%	-1%	-27%
Cc1ccc(NC(=O)c2cc(C)nc3ccccc23)cc1	-8%	.	1%	-2%	-1%	-3%
SMILES	ELG1 repair inh	SMN2 splice up	ELG1 genotoxic	FLuc modulator	Rab9 prom act	NPC1 promoter act
Cc1cc(/C=N\NC(=O)c2cccs2)c(C)n1-c1ccc2ncccc2c1	?	?	?	1.3µM*	1.8µM*	2.8µM*
Cc1onc(-c2ccccc2)c1C(=O)Nc1nnc(N(C)Cc2ccccc2)s1	?	-15%	-2%	-5%	0%	0%
COC(=O)/C=C1/S/C(=N/N=C/c2ccco2)NC1=O	-4%	.	2%	?	2%	-1%
COc1cccc(C2=NOC(C(=O)N3CCOCC3)C2)c1 (centres undefined)	?	8%	?	19µM*	?	3.5µM*
O=C(CCc1nc2ccccc2s1)c1ccccc1	?	24%	13%	15µM*	?	28%
COc1ccc(C(=O)Nc2nc3ccccc3[nH]2)cc1OC	?	11µM*	?	15µM*	2.8µM*	2.8µM*
Nc1nnc(SCC(=O)Nc2ccc(Cl)cc2)s1	.	.	.	-1%	.	.
O=C(c1ccc2c(c1)C(=O)N(CCCO)C2=O)c1ccc2c(c1)C(=O)N(CCCO)C2=O	-1%	9%	0%	1%	2%	0%
COc1ccc(CCNS(=O)(=O)c2ccc3c(c2)CC(C)N3C(C)=O)cc1OC (centres undefined)	?	-30%	-3%	1%	2%	-2%
Cc1cc(NC(=O)COc2ccccc2)ccc1Cl	?	.	?	27µM*	28%	?
Nc1[nH]n(-c2ccccc2)c(=O)c1N=Nc1ccccc1	?	.	21µM*	5.4µM*	3.5µM*	2.5µM*
CC(=O)Nc1ccc(S(=O)(=O)Nc2nc3ccccc3nc2Nc2ccc3ccccc3c2)cc1	5%	?	-1%	9.5µM*	1%	-1%
O=C(Nc1ccc2nc(N3CCOCC3)sc2c1)c1ccccc1	-2%	.	4%	?	3%	17%
Cc1cc(C)n(-c2cc(N3CCN(C(=O)c4cccc(F)c4)CC3)ccc2[N+](=O)[O-])n1	21µM*	-30%	-3%	-2%	-5%	1%
Cc1cc(C)n(-c2ccc(C(=O)NCc3ccc4c(c3)OCO4)cc2)n1	-5%	-13%	-2%	12%	4%	2%
COc1ccc(NC(=S)Nc2ncccc2C)c(OC)c1	?	?	12%	9.5µM*	?	?
COCCCC1CCN(C(=O)C2CCC(=O)N(C3CCCC3)C2)CC1 (centres undefined)	7%	.	-1%	-1%	-1%	-4%
CCOc1ccc2nc(NC(=O)C3CCCN(S(=O)(=O)c4cccc5nonc45)C3)sc2c1 (centres undefined)	23µM*	-8%	-7%	?	-6%	0%
O=C(Nc1ccc2c(c1)Cc1ccccc1-2)c1ccco1	?	11µM*	3.3µM*	2.1µM*	0.4µM*	0.79µM*
COc1ccc(-n2nc(C(=O)NCC(=O)NCc3ccc(F)cc3)c3ccccc3c2=O)c(OC)c1	-15%	-18%	3%	5%	1%	-2%
N#C/C(=N\Nc1cccc([N+](=O)[O-])c1)C(=O)c1ccc(Br)cc1	1.8µM*	-50%	-11%	?	-58%	-32%
COc1ccc(C(=O)OCC(=O)NC2CC2)cc1[N+](=O)[O-]	14%	5.6µM*	2%	8%	0%	-2%
Cc1c[n+]([O-])ccc1Oc1ccc([N+](=O)[O-])cc1	16%	.	4%	-2%	0%	-3%

Source: PubChem
